# Where a name gives a salt, the structure may show the parent alone. ± gives the standard deviation or the standard deviation of the averaged measurements.
# Columns and labels:
# Details in all cases: 25 µM; exposure: 24-48 hpf
# [1] = test system: Danio rerio Tg(wt1b:EGFP) embryo, pronephros; assay: glomerular separation, fold change vs DMSO control; higher = glomeruli further apart (abnormal)
# In short: (§1)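 Using a Fiji macro, distances and angles were calculated from 16 reference points set by hand on maximum projections of pronephroi imaged dorsally (470 nm, 10 z-slices) in agarose-filled 96-well plates. The dechorionated Tg(wt1b:EGFP) zebrafish embryos had received 25 μM compound in 0.5% DMSO in HEPES-buffered E3 with 0.003% PTU from 24 to 48 hpf at 28.5°C. Values more than 2 SD from a feature's mean were excluded. Each feature appears as a fold change over the mean of DMSO-treated embryos from the same day.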
# [2] = test system: Danio rerio Tg(wt1b:EGFP) embryo, pronephros; assay: glomerular width (mean of left and right), fold change vs DMSO control; higher = wider glomerulus
# In short: as §1
# [3] = test system: Danio rerio Tg(wt1b:EGFP) embryo, pronephros; assay: fraction of imaged embryos annotated as normal kidney; higher = less nephrotoxic; extreme values may be limits of the assay
# In short: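 Embryos of the Tg(wt1b:EGFP) zebrafish line were dechorionated and held in 12-well plates with 25 μM compound in 0.5% DMSO and 5 mM HEPES-buffered E3 containing 0.003% PTU, from 24 to 48 hpf at 28.5°C. Larvae were then anaesthetised with tricaine, set dorsal side up in agarose-filled 96-well plates, and their pronephroi imaged by widefield fluorescence at 470 nm over 10 z-slices. Each value is the fraction of embryos per treatment placed in the normal-kidney category after manual annotation of maximum projections.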
# [4] = test system: Danio rerio Tg(wt1b:EGFP) embryo, pronephros; assay: pronephric angle neck segment to proximal convoluted tubule (mean of left and right), fold change vs DMSO control; higher = larger pronephric angle
# In short: as §1
Compound,glomerular separation [1],glomerular width [2],fraction of imaged embryos annotated as normal kidney [3],pronephric angle neck segment [4]
C#C[C@]1(O)CC[C@H]2[C@@H]3CCC4=CC(=O)CC[C@@H]4[C@H]3CC[C@@]21C [Norethindrone],0.967 ± 0.35,0.934 ± 0.068,0.909,1 ± 0.022
CCCCc1oc2ccccc2c1C(=O)c1cc(I)c(OCCN(CC)CC)c(I)c1 [Amiodarone hydrochloride],2 ± 1.1,0.862 ± 0.021,0.4,1.14 ± 0.13
CCN(CC)CC#CCOC(=O)C(O)(c1ccccc1)C1CCCCC1 (stereo not drawn) [Oxybutynin chloride],1.32 ± 0.54,1.04 ± 0.022,1,0.985 ± 0.028
CC(C)N1CCN(c2ccc(OCC3COC(Cn4cncn4)(c4ccc(Cl)cc4Cl)O3)cc2)CC1 (stereo not drawn) [Terconazole],0.864 ± 0.17,1.0642 ± 0.00066,1,0.948 ± 0.017
Cn1ccnc1S [Methimazole],1.23 ± 0.58,0.876 ± 0.045,0.818,1.11 ± 0.064
CC(C)C[C@H](NC(=O)[C@@H](O)[C@H](N)Cc1ccccc1)C(=O)O [Ubenimex],1.12 ± 0.52,1.01 ± 0.048,0.833,1.01 ± 0.028
O=c1[nH]c(=O)n([C@H]2C[C@H](O)[C@@H](CO)O2)cc1I [Idoxuridine],1.12 ± 0.42,1.05 ± 0.017,0.667,1.05 ± 0.073
CC(=O)OCC(=O)[C@@]12OC3(CCCC3)O[C@@H]1C[C@H]1[C@@H]3CCC4=CC(=O)C=C[C@]4(C)[C@@]3(F)[C@@H](O)C[C@@]12C [Amcinonide],1.06 ± 0.48,1.22 ± 0.14,0.417,1.01 ± 0.019
c1ccc2[nH]c(-c3cscn3)nc2c1 [Tiabendazole],1.4 ± 0.65,1.01 ± 0.12,0.667,1.04 ± 0.02
CCCC1O[C@@H]2C[C@H]3[C@@H]4CCC5=CC(=O)C=C[C@]5(C)[C@H]4[C@@H](O)C[C@]3(C)[C@]2(C(=O)CO)O1 (stereo partly drawn) [Budesonide],0.957 ± 0.24,1.29 ± 0.049,0.833,1.04 ± 0.12
COc1cc(C(=O)NCc2ccc(OCCN(C)C)cc2)cc(OC)c1OC [Trimethobenzamide hydrochloride],1.09 ± 0.18,1.05 ± 0.012,0.833,0.9712 ± 0.0027
C#C[C@]1(OC(C)=O)CC[C@H]2[C@@H]3CCC4=C[C@@H](OC(C)=O)CC[C@@H]4[C@H]3CC[C@@]21C [Ethynodiol diacetate],1.12 ± 0.65,0.958 ± 0.052,0.75,1.13 ± 0.057
"OCC(O)CN1CCN(c2ccccc2)CC1 (racemic) [Dropropizine (R,S)]",0.917 ± 0.28,1.002 ± 0.0079,0.75,1.03 ± 0.038
CCOC(=O)Nc1ccc2c(c1)N(C(=O)CCN1CCOCC1)c1ccccc1S2 [Moricizine hydrochloride],0.635 ± 0.18,1.04 ± 0.013,0.833,0.993 ± 0.055
CCOc1ccc2ccccc2c1C(=O)N[C@@H]1C(=O)N2[C@@H]1SC(C)(C)[C@@H]2C(=O)O [Nafcillin sodium salt monohydrate],0.868 ± 0.32,0.941 ± 0.019,0.833,1.041 ± 0.0022
CNCCC=C1c2ccccc2C=Cc2ccccc21 [Norcyclobenzaprine],1.12 ± 0.86,1.01 ± 0.051,0.833,0.94 ± 0.027
Cc1onc(-c2ccccc2)c1C(=O)N[C@@H]1C(=O)N2[C@@H]1SC(C)(C)[C@@H]2C(=O)O [Oxacillin sodium],0.779 ± 0.29,1 ± 0.087,0.833,0.9685 ± 0.0044
CN(C)[C@@H]1C(O)=C(C(N)=O)C(=O)[C@@]2(O)C(O)=C3C(=O)c4c(O)cccc4[C@@](C)(O)[C@H]3C[C@@H]12 [Tetracycline hydrochloride],1.33 ± 0.62,1.06 ± 0.042,0.778,0.9721 ± 0.0096
CC(C)NNC(=O)c1ccncc1 [Iproniazide phosphate],0.735 ± 0.21,1.03 ± 0.024,1,0.9788 ± 0.0054
CC1(C)O[C@@H]2C[C@H]3[C@@H]4C[C@H](F)C5=CC(=O)C=C[C@]5(C)[C@@]4(F)[C@@H](O)C[C@]3(C)[C@]2(C(=O)CO)O1 [Fluocinolone acetonide],1.23 ± 0.54,1.26 ± 0.028,0.0833,1.02 ± 0.065
CN(C)CCOC(=O)COc1ccc(Cl)cc1 [Meclofenoxate hydrochloride],1.19 ± 0.36,1.02 ± 0.049,0.667,1.05 ± 0.057
OC(Cn1cncn1)(Cn1cncn1)c1ccc(F)cc1F [Fluconazole],1.11 ± 0.31,0.967 ± 0.095,0.917,0.978 ± 0.021
CC(=O)OCC(=O)[C@@]12OC(C)(C)O[C@@H]1C[C@H]1[C@@H]3C[C@H](F)C4=CC(=O)C=C[C@]4(C)[C@@]3(F)[C@@H](O)C[C@@]12C [Fluocinonide],1.04 ± 0.63,1.4 ± 0.044,0.417,1.05 ± 0.067
CN(C)CCCN1c2ccccc2CCc2ccc(Cl)cc21 [Clomipramine hydrochloride],1.18 ± 0.38,0.947 ± 0.035,0.667,1.06 ± 0.014
Cc1cc(CC(=O)O)n(C)c1C(=O)c1ccc(Cl)cc1 [Zomepirac sodium salt],0.83 ± 0.4,0.811 ± 0.033,0.273,1.23 ± 0.062
Nc1nc2[nH]cc(CCc3ccc(C(=O)N[C@@H](CCC(=O)O)C(=O)O)cc3)c2c(=O)[nH]1 [Pemetrexed disodium],0.831 ± 0.39,1.08 ± 0.041,0.833,0.972 ± 0.057
COc1ccc(-c2ccc3cc(C(=O)O)ccc3c2)cc1C12CC3CC(CC(C3)C1)C2 [Adapalene],0.97 ± 0.49,0.993 ± 0.012,0.833,1.1 ± 0.0022

# Source: the supplement of paper PMC7366291
